# Compounds without any hit were thinned out: in the full panel of roughly 83,000, 20% have a hit.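 96-well plates, one dose, 48 hours. Percent growth reported; active if below 10.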 Values without a mark were called inactive. Calls of active or inactive are those of the source.
# System: K-562 leukemia
# Test: NCI-60 one-dose screen, 48 h (100 = growth as untreated, 0 = no growth, -100 = all killed)
# Conditions: 10 µM
row,Compound,growth
1,COc1ccc(N2N=C(c3ccc4c(c3)OCCO4)CC2c2cccc(NC(=O)CCCNS(=O)(=O)c3ccc(F)cc3)c2)cc1 (centres undefined),56%
2,COc1cc(/C=N/NC(=O)c2ccc3nc(-c4ccc(Cl)cc4)[nH]c3c2)cc(OC)c1OC,-12.4% (active)
3,O=C(N=Nc1c(O)[nH]c2ccc(Br)cc12)c1ccc2nc(-c3ccccc3)[nH]c2c1,1.09% (active)
4,COc1ccccc1[C@H]1C(C(=O)c2ccc(Cl)cc2)C2(N[C@@H]1c1ccccc1)C(=O)Nc1ccc(Cl)cc12 (some centres undefined),1.21% (active)
5,O=c1cc(-c2ccccc2)oc2cc(OCCCNCc3ccccc3)cc(O)c12,-20.1% (active)
6,O=C1Nc2cc(-c3ccc(NC(=O)c4cccs4)cc3)ccc2/C1=C/c1ccc[nH]1,80.8%
7,O=C(c1ccc(O)cc1)C1[C@H](c2ccc(Br)cc2)[C@@H](c2ccccc2)NC12C(=O)Nc1ccccc12 (some centres undefined),35.3%
8,C=C1CCC2C3(C)COC(c4ccccc4F)OC3CCC2(C)C1C/C=C1/C(=O)OCC1O (centres undefined),12.3%
9,C=C1CCC2C3(C)COC(c4c(F)cccc4F)OC3CCC2(C)C1C/C=C1/C(=O)OCC1O (centres undefined),13.4%
10,COc1cccc(/C=C2\N=C(C)N(CCc3ccc(S(N)(=O)=O)cc3)C2=O)c1,99.9%
11,C=C1CCC2C3(C)COC(c4cccc(F)c4)OC3CCC2(C)C1CC(O)C1=CCOC1=O (centres undefined),24.1%
12,Cn1cc(-c2cc(N)n3nc(-c4c[nH]c5ccc(Br)cc45)cc3n2)c2cccnc21,-3.96% (active)
13,C=C1CCC2C3(C)COC(c4c(F)cccc4F)OC3CCC2(C)C1CC(O)C1=CCOC1=O (centres undefined),21.4%
14,Brc1ccc(/C=C/c2n(Cc3ccc4ccccc4c3)c3ccccc3[n+]2Cc2ccc3ccccc3c2)cc1,-19.3% (active)
15,O=C(Nc1ccc(I)cc1)Nc1nc2ccc([N+](=O)[O-])cc2s1,-82.8% (active)
16,O=C(N/N=C/c1ccc(B(O)O)o1)c1[nH]c2ccc(Br)cc2c1-c1ccccc1,7.21% (active)
17,CONC[C@]1(C)C=C2C(=O)[C@](C)(O)C3(CC3)C(C)=C2[C@H]1O,2.9% (active)

row,Compound,growth
1,O=C(Nc1cccc(-c2cn(-c3ccc4oc(=O)ccc4c3)nn2)c1)Nc1cc(C(F)(F)F)cc(C(F)(F)F)c1,9.1% (active)
2,CCCCCCCCCCCCCCCCCCCC(=O)NCCc1c[nH]c2ccc(OC(=O)CCCC(=O)OCCOOCCOOCCOOCCOOCCOOCCOOCCOOCCOOCCOOCCOOCCOOCCOC)cc12,2.22% (active)
3,COc1ccc(/C(C)=N/N=C2C(=O)N(C)c3ccc(Br)cc32)cc1S(N)(=O)=O,93.1%
4,N#Cc1c(NC(=O)c2ccc(C(F)(F)F)cc2C(F)(F)F)sc2c1CCC(=O)C2,2.16% (active)
5,CNCc1cccc2c1OCCCCCC[C@@](C)(O)CC1(CC1)S(=O)(=O)c1ccc(cc1)-c1cnc(N)c(n1)C(=O)N2,-37.5% (active)
6,COc1cc(OC(F)(F)F)ccc1C(=O)Nc1sc2c(c1C#N)CCC(=O)C2,11%
7,Nc1n[nH]c2cccc(C#Cc3cccc(NC(=O)Nc4cc(C(F)(F)F)cc(C(F)(F)F)c4)c3)c12,-57.4% (active)
8,N#Cc1c(-c2ccc(F)cc2)nc(SCc2ccc([N+](=O)[O-])cc2)nc1N1CCOCC1,76.9%
9,CC1=N/C(=C\c2ccc(N(C)C)cc2)C(=O)N1CCc1ccc(S(N)(=O)=O)cc1,90.6%
10,CN(CCF)c1ccc(/C=C/C(=O)c2ccc(N)cc2O)cc1,51.4%
11,O=C(c1ccc(Cl)cc1)C1[C@H](c2ccccc2Br)[C@@H](c2ccccc2)NC12C(=O)Nc1ccccc12 (some centres undefined),3.71% (active)
12,O=C(Nc1cc(Cl)cc(Cl)c1)Nc1cc(Cl)cc(Cl)c1,-25.5% (active)
13,O=C(c1ccc(O)cc1)C1[C@H](c2ccc(Br)cc2)[C@@H](c2ccccc2)NC12C(=O)Nc1ccc(Br)cc12 (some centres undefined),3.5% (active)
14,COc1ccccc1[C@H]1C(C(=O)c2ccc(O)cc2)C2(N[C@@H]1c1ccccc1)C(=O)Nc1ccc(Br)cc12 (some centres undefined),23.1%
15,CN1CCN(c2ccc(C(=O)/C=C/c3ccc(C#N)cc3)cc2)CC1,7.48% (active)
16,CC(C)(C)Nc1nc2cc(Cl)c(Cl)cc2nc1S(C)(=O)=O,-5.97% (active)
17,COc1cc(/C=C/C(=O)c2cc(OC)c(OC)c(OC)c2)ccc1Oc1nc(Nc2ccc(F)cc2)nc(N(C)C)n1,2.36% (active)

# Source: PubChem BioAssay (NCI)
